Bioassay records from PubChem BioAssay.
Hits are enriched below; roughly 4.1% of the tested compounds scored in any of these assays.
GRIN3A LBD mod: modulators (binders) of human NR3A ligand-binding domain. NR3A LBD differential scanning fluorimetry, Tm shift; 0% = protein alone, 100% = glycine-bound protein. actives 2.5% (n = 340,000). AID 1259313. Tm shift relative to glycine control, % at 25 µM;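 active means melting temperature shift of at least 10% of the positive control shift, at one fixed dose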
MPTP inh: inhibitors of mitochondrial permeability transition pore. isolated mouse mitochondria, Ca2+ swelling absorbance, 30 min. inhibition, % at 10 µM. actives 1.4% (n = 360,000). AID 602449;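 active means inhibition of 50% or more, scaled per plate between neutral and stimulator controls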
beta cell repl: induces beta-cell replication in MIN6 cells | MIN6 cells proliferation, ATPlite luminescence, 48 h; cells starved in 0.2% serum; 100% = growth in 10% serum | actives 0.29% (n = 330,000) | proliferation, % at 10 µM | AID 2380;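 active means compounds whose signal lies at least 3.5 SD above the mean of all wells on their plate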
FAS TE block: blocks the thioesterase domain of human fatty acid synthase; recombinant FAS-TE, OMFH fluorogenic substrate, fluorescence endpoint; P49327; inhibition, % at 15 µM; actives 0.67% (n = 360,000);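 active means compounds whose normalised, plate-corrected inhibition of enzyme fluorescence in the single-dose primary screen is 50% or more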
pCIP destab: compounds decreasing mouse p/CIP protein stability. F442A p/CIP-EGFP cells, EGFP fluorescence, 16 h. decrease of EGFP signal, % at 10 µM. actives 0.01% (n = 290,000). AID 1984;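 active means EGFP signal decrease of at least 30% at 10 µM or well 3 SD below plate mean, unless failing retest; inactive means the rest, including hits failing retest or dose response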
Rh123 counter: Rhodamine 123 counter-screen of mitochondrial pore hits; isolated mitochondria, membrane potential, Rhodamine 123 fluorescence; actives 78% (n = 5,000); shares compounds with MPTP inh; inhibition, % at 10 µM; in the data active means inhibition above about 22%
MPTP swell DR: dose response confirmation of mitochondrial permeability transition pore inhibitors. IC50, µM. shares compounds with MPTP inh. isolated mitochondria swelling, absorbance. AID 651561. actives 58% (n = 780); in the data active means IC50 below about 20 µM
MPTP counter DR: active in counter-screen for permeability transition pore inhibitors; actives 49% (n = 780); AID 651564; IC50, µM; isolated mitochondria counterscreen, fluorescence read-out; shares compounds with MPTP inh; in the data active means IC50 below about 80 µM
Large screens that a line does not name were inactive (follow-up assays come after a bar, where shown).

Cc1ccc(NS(=O)(=O)c2ccc(Cl)c(C(=O)Nc3ccccc3-c3nc4ccccc4[nH]3)c2)cc1C	GRIN3A LBD mod 34, MPTP inh 88 | Rh123 counter 58
Nc1nonc1C(=O)NCCNCc1cc(Br)ccc1OCc1ccc(F)cc1	MPTP inh 64.7 | Rh123 counter 71.5
CC(C)(C)Cc1c(-c2ccc(F)cc2)nc2ccc(Cl)cn12	none (no result: GRIN3A LBD mod, beta cell repl, pCIP destab)
C[C@@]12C(=O)N(c3ccc(Cl)cc3)C(=O)N1[C@@H]1c3ccccc3OC[C@@H]1[C@H]2c1ccccc1	none (no result: pCIP destab)
CN(C)c1ccc(/C=C2\c3ccccc3C(=O)N2c2ccccc2)cn1	none (no result: GRIN3A LBD mod, beta cell repl, pCIP destab)
Cc1ccccc1NC(=S)Nc1ccccc1	none
CCOc1ccc(NC(=O)N2CCC(NC(=O)C(Cc3cccc(F)c3)NC(C)=O)CC2)cc1 (stereo not given)	none
CCc1ccc([C@@H]2CC(=O)[C@@H]3CN(S(=O)(=O)c4ccccc4)[C@H](c4ccc(OC)cc4)C[C@@H]3N2S(=O)(=O)c2ccc(C)cc2)cc1	none (no result: GRIN3A LBD mod, beta cell repl, pCIP destab)
O=[N+]([O-])c1ccc(N/N=C\c2ccccc2OCc2ccccc2)cc1	GRIN3A LBD mod 20, MPTP inh 97 | Rh123 counter 76
CCC1CCCCN1C(=O)c1cccc(S(=O)(=O)Nc2cc(C(F)(F)F)ccc2Cl)c1 (stereo not given)	MPTP inh 74 | Rh123 counter 81
O=C(Nc1ccc(F)cc1F)Nc1csc2ccccc12	GRIN3A LBD mod 15, MPTP inh 83 | Rh123 counter 85
COc1cc(NC(=O)CCNS(=O)(=O)c2cc(Br)cnc2N)cc(OC)c1	none
COc1ccc(N2c3ccccc3CN(Cc3ccccc3)[C@@H](C)[C@H]2Cc2cccnc2)cc1	none (no result: GRIN3A LBD mod, beta cell repl, pCIP destab)
O=C1C=C(c2ccc3c(c2)OCO3)C[C@@H](c2ccc3c(c2)OCO3)C1	none (no result: pCIP destab)
CCOc1ccc(S(=O)(=O)N2CCCCC2)cc1NC(=O)c1c(CC)noc1C	none (no result: pCIP destab)
Cc1cc(NC(=S)Nc2cccnc2)ccc1Br	MPTP inh 88 | Rh123 counter 72
CN(Cc1ccccc1)S(=O)(=O)c1ccc2[nH]cc(C(=O)NCC3CCCO3)c(=O)c2c1 (stereo not given)	none
COC(=O)c1sccc1NC(=O)Nc1ccc(Cl)c(Cl)c1	MPTP inh 103 | Rh123 counter 107
Cc1cc(C(O)c2ncc(-c3ccccc3F)[nH]2)ccc1F (stereo not given)	none (no result: GRIN3A LBD mod, beta cell repl, pCIP destab)
Cc1ccc(CNc2nc(NCc3ccccc3)nc3ccsc23)c(C)c1	MPTP inh 53 (no result: GRIN3A LBD mod, beta cell repl, pCIP destab) | Rh123 counter 101
CCOC(=O)c1cccc(NC(=O)CSc2nc3cccnc3n2C)c1	MPTP inh 73 | Rh123 counter 29
COc1ccc(-c2ccc(C(=O)N3CCOCC3)c3occc23)c(C)c1	none (no result: GRIN3A LBD mod, beta cell repl, pCIP destab)
CN1CC2=Cc3ccccc3OC23Oc2ccccc2C=C3C1	MPTP inh 65 | Rh123 counter inactive | MPTP swell DR inactive | MPTP counter DR inactive
CCOC(=O)c1ccc(NC(=S)Nc2ccc3[nH]c(=O)[nH]c3c2)cc1	MPTP inh 74 | Rh123 counter 59
O=[N+]([O-])c1ccc(/C=N/Nc2ccc3ccccc3c2)o1	GRIN3A LBD mod 21, MPTP inh 79 | Rh123 counter 32
CC(=O)c1ccc(N2CCC(c3cc(-c4ccc(Cl)cc4Cl)n[nH]3)CC2)c([N+](=O)[O-])c1	MPTP inh 74 | Rh123 counter 68
Nc1ccc2c(c1)[nH]c(=O)c1cc(N)ccc12	none (no result: GRIN3A LBD mod, beta cell repl, pCIP destab)
CN1CCN(CC(=O)N2CCn3c4c(c5cc(C6CCCCC6)ccc53)CCCC42)CC1 (stereo not given)	MPTP inh 98 | Rh123 counter inactive
N#Cc1cccc(C(=O)Nc2cccc(S(=O)(=O)N3CCCC3)c2)c1	none
S=C(Nc1ccc(Oc2ccccc2)cc1)NC1CCCCC1	MPTP inh 80 | Rh123 counter 95
COc1ccc(NC(=O)Cn2c(=O)sc3ccccc32)cc1	none
Cc1[nH]n(-c2ccc([N+](=O)[O-])cc2)c(=O)c1C=NCC1CCCO1 (stereo not given)	none
Cc1ccc2c(c1)N(C(=O)CCC(=O)N1CCOCC1)CCO2	none
Clc1ccc(-c2nnc(-c3ccccc3)c(-c3c[nH]c4ccccc34)n2)cc1	none
Cc1nn(C(C)(C)C)c(C)c1/C=N/OC(=O)Nc1ccc(Cl)cc1	GRIN3A LBD mod 11, MPTP inh 79 | Rh123 counter 89
O[C@@H]1CN(Cc2cccs2)[C@@H](c2ccc(Cl)cc2)C[C@H]1n1cc(-c2ccc(F)cc2)nn1	none (no result: GRIN3A LBD mod, beta cell repl, pCIP destab)
Cc1ccc(/C=N/Nc2ccnc3cc(Cl)ccc23)c(C)c1	MPTP inh 64 | Rh123 counter 92
N#CC(=C1C=C(Br)C(=NO)C=C1Cl)c1cccc2ccccc12	MPTP inh 76.3 (no result: GRIN3A LBD mod, beta cell repl, pCIP destab) | Rh123 counter 57.2
Cc1ccc(N(CC(=O)Nc2ccc(F)c(Cl)c2)S(=O)(=O)c2c(C)noc2C)cc1	GRIN3A LBD mod 11, MPTP inh 58 | Rh123 counter 101
COc1ccccc1CNc1nc(NCc2ccccc2OC)c2sccc2n1	MPTP inh 85 (no result: GRIN3A LBD mod, beta cell repl, pCIP destab) | Rh123 counter 115
COc1ccc(NC(=O)Cn2cc(C#N)c3ccccc32)cc1	none
COc1ccccc1NC(=O)Cc1csc(NC(=S)Nc2ccc(C)cc2)n1	MPTP inh 72 | Rh123 counter 75
O=C(/C(Br)=C/Nc1cc(Cl)ccc1Cl)C(F)(F)F	MPTP inh 95.9 | Rh123 counter 93.5
CSc1nsc(N/N=C/c2ccc3c(c2)OCO3)c1C#N	none
C1CCC(C(CC2CCCCN2)C2CCCCC2)CC1 (stereo not given)	MPTP inh 82 | Rh123 counter inactive
Cc1ccc(NC(=S)NNC(=O)c2ccc(N3CCOCC3)c([N+](=O)[O-])c2)cc1Cl	GRIN3A LBD mod 19, MPTP inh 88 | Rh123 counter 56
Cc1cc(NC(=O)/C=C/c2ccccc2Cl)no1	none
Cc1c(CCOC(=O)CC23CC4CC(CC(C)(C4)C2)C3)sc[n+]1CC(=O)c1ccccc1	MPTP inh 68.0 | Rh123 counter 23.9
